Experiment [1] is described as follows: AP1 Signaling Pathway (AID 357; active means well fitted curve in either direction with a large enough effect, not every such curve was filed as active;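 further: ME-180 reporter cells stimulated with EGF at its EC50 level; on the % scale 0 is the no-effect control and ±100 the full control effect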). The conditions noted are these: ME-180 AP-1-bla reporter, EGF-induced, beta-lactamase ratio, 5 h. The method, boiled down: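 AP-1-bla ME-180 cells, Opti-MEM + 0.5% dialyzed FBS, plated overnight 37 °C. Cpd titration + EC50 EGF, 5 h 37 °C. CCF4 2.5 h RT; ex 405, em 460/530 ratio → %activity, AC50.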
The target in experiment [2] is Cytochrome P450 1A2 (Homo sapiens) (UniProt P05177). The experiment can be described thus: p450-cyp1a2 (AID 410; calls by dose curve; further: potency means the concentration at half of the fitted maximal effect;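 on activity change, negative = inhibition: -100% = full effect of reference inhibitor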). The method, boiled down: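 Luminescent readout of luciferin formed from Luciferin-ME by human CYP1A2; data normalized against complete inhibition by 57 uM furafylline. Enzyme 20nM, substrate 100uM at Km, 100mM KPO4 buffer, 60 min reaction at room temperature.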

Experiment [3] can be described thus: NFAT Signaling Pathway (AID 444; active means well fitted curve in either direction with a large enough effect, not every such curve was filed as active;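 further: carbachol stimulus at about its EC50 of 1 µM final; on the % scale 0 is the no-effect control and ±100 the full control effect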). The conditions noted are these: Jurkat NFAT-bla M1, carbachol, beta-lactamase ratio, 5 h. The method, boiled down: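 Read-out: CCF4 FRET ratio (460 nm/530 nm) after 1 h RT dye loading, used for %activity and AC50 from titration series. Cells: Jurkat NFAT-β-lactamase/M1 line, treated with compound plus 1 uM carbachol for 5 h, 37 °C.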

Experiment [4] can be described thus: Stat Signaling Pathway (AID 446; active means well fitted curve in either direction with a large enough effect, not every such curve was filed as active;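 further: ME-180 cervical cancer cells given 40 pM IL-6 alongside compound; SIE-controlled beta-lactamase reporter measured as 460/530 nm FRET emission ratio; on the % scale 0 is the no-effect control and ±100 the full control effect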). The conditions noted are these: ME-180 SIE beta-lactamase reporter, IL-6 stimulated, 5 h. In a few lines: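 Screening format detects activators and inhibitors alike: ME-180 SIE-bla cells stimulated at 40 pM IL-6 for 5 hrs with compound, then dual-emission beta-lactamase read at 405 nm excitation.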
The target of experiment [5] is Glucocorticoid receptor (Homo sapiens) (UniProt P04150). The experiment in a line: GR-GFP Redistribution (AID 450;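 active means compounds whose dose series gives a full or clear partial fitted curve of increased nuclear translocation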; further: potency means the concentration at half of the fitted maximal effect). The conditions noted are these: U2OS GR-GFP nuclear translocation, laser cytometry, 2 h.
The target is the same in experiment [6]. The experiment in a line: GR-EFC Redistribution (AID 451; calls by dose curve; further: potency means the concentration at half of the fitted maximal effect). To be noted: CHO-K1 GR-EFC translocation, beta-gal luminescence, 2 h. In a few lines: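 Translocation of GR-ED fusion to nuclear EA restores b-gal, read by luminescence after 1 h room-temperature detection. Engineered CHO-K1 biosensor cells, 1,000/well, exposed 2 h at 37 C to titrations up to 46 uM final.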

For experiment [7], the target named is Mitogen-activated protein kinase 10 (Mus musculus) (UniProt Q61831). The experiment can be described thus: JNK3 AlphaScreen Assay (AID 530; active means well fitted curve in either direction with a large enough effect, not every such curve was filed as active;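 further: kinase came from lysate of stimulated human HepG2 cells; signal reports phosphorylation of biotinylated GST-cJun 1-79 at Ser73 with 10 µM ATP; on the % scale 0 is the no-effect control and ±100 the full control effect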). The method, boiled down: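 Compound titrations were preincubated 15 minutes at room temperature with substrate, antibody and pre-activated JNK3-containing HepG2 lysate. Reactions were started with 10 uM ATP and stopped with EDTA-containing bead buffer for AlphaScreen detection.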
(In Alpha technology, singlet oxygen from a donor bead excites a nearby acceptor bead.)

The target of experiment [8] is 3',5'-cyclic-AMP phosphodiesterase 4B (Homo sapiens) (UniProt Q07343). The experiment can be described thus: qHTS Assay for Inhibitors of PDE-IV (AID 607; active means well fitted activation curve with a large enough effect in the main read-out, with a control signal flat, not every such curve was filed as active; further: % of control where 0% means no effect). The method, boiled down:
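The readout is membrane depolarisation from a cAMP-sensing CNG channel, detected with a potential dye at ex 535/em 590. Cells were HEK293-derived (endogenous PDE-IV) at 1000 cells/well, titrated up to 22.9 uM final.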
In general terms: qHTS replaces the single test concentration by a dilution series.

Experiment [9] deals with Pyruvate kinase (Leishmania mexicana) (UniProt Q27686). The experiment can be described thus: qHTS Validation Assay for Inhibitors of Leishmania Mexicana Pyruvate Kinase (AID 945).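 Further: 0% = DMSO only neutral control wells.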 In a few lines:
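qHTS eight-point titrations against 0.2 nM LmPYK (E451W) in imidazole buffer pH 7.2 with 0.5 mM PEP, 0.1 mM ADP; 1 h, room temperature. Readout: PKLight luminescence, normalized to neutral DMSO wells.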

In experiment [10] the target is Pyruvate kinase PKM (Homo sapiens) (UniProt P14618). The experiment in a line: qHTS Assay for Activators of Human Muscle Pyruvate Kinase (AID 954; active means well fitted curve in the direction sought with a large enough effect, not every such curve was filed as active;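 further: 0% = uninhibited enzyme and -100% = no enzyme or full thiadiazolimine inhibition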). In a few lines: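 Reaction: 0.1 nM purified PKM2 with 0.5 mM phosphoenolpyruvate and 0.1 mM ADP, room temperature, 1 h. Readout: luciferase-based ATP luminescence after stop reagent. Activators judged against a 0.3 nM enzyme column.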

The target of experiment [11] is alpha-glucosidase (Oryza sativa, rice) (UniProt Q653V4). The experiment can be described thus: Counterscreen for Glucocerebrosidase Inhibitors: qHTS Assay for Rice alpha-Glucosidase at pH 5.0 (AID 997).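 Further: 0% = full activity with enzyme and -100% = basal without enzyme.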 In a few lines: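 Rice alpha-glucosidase (4 nM final) with 400 uM 4-methylumbelliferyl-alpha-D-glucopyranoside in citrate buffer pH 5.0, 20 min at room temperature, stopped at pH 10; fluorescence 365/440 nm, compounds 0.7 nM–77 uM, AC50 from Hill fits.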
In general terms: Counterscreens check selectivity or assay interference.

Experiment [12] addresses Ubiquitin carboxyl-terminal hydrolase 1 (Homo sapiens) (UniProt O94782). The experiment in a line: Inhibitors of USP1/UAF1: Pilot qHTS (AID 504865).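 Further: rhodamine fluorescence freed from ubiquitin-rhodamine substrate followed over time; top concentration of the series differs between compounds; on the % scale 0 is the no-effect control and ±100 the full control effect; nearly all actives have a fitted effect of over 35% in size.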 The method, boiled down:
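Deubiquitinase activity followed as kinetic rhodamine fluorescence release from 150 nM Ub-Rho. 1 nM USP1/UAF1 with compound, after 15 min room-temperature preincubation, in HEPES pH 7.8 buffer containing TCEP, EDTA, BSA and Tween-20.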

For experiment [13], the target named is DNA dC->dU-editing enzyme APOBEC-3G (Homo sapiens) (UniProt Q9HC16). The experiment in a line: qHTS for inhibitors of Vif-A3G interactions: Validation (AID 588379). Further: 0% is about no effect. The method, boiled down:
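HeLa cells stably expressing Vif and A3G-eYFP, 700 cells/well, incubated overnight at 37 deg C, then exposed to compound overnight at 37 deg C. Inhibition of Vif-mediated degradation read as increased yellow fluorescence (Ex 488/Em 500-530) by laser-scanning cytometry.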

In experiment [14] the test system is Zika virus NS2B-NS3 protease. The experiment can be described thus: Primary screen GU AMC qHTS for Zika virus inhibitors (AID 1347154).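 Further: 0% = no-inhibitor control and -100% = no-enzyme control; nearly all actives have a fitted effect of over 70% in size.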 The method, boiled down: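 Fluorogenic AMC-substrate cleavage by noncovalent NS2B-NS3 protease complex (25 nM, pH 8.0 Tris buffer with Tween 20) followed for 15 minutes at room temperature (~20% conversion). Percent inhibition from ex340/em450 signal change, fitted by 4-parameter Hill equation.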

Experiment [15] is described as follows: Primary qHTS for small molecule stabilizers of the endoplasmic reticulum resident proteome: Secreted ER Calcium Modulated Protein (SERCaMP) assay (AID 1508630). Further: on the % scale 0 is the no-effect control and ±100 the full control effect. In a few lines: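 GLuc-SERCaMP-expressing SH-SY5Y cells, pretreated 16 h with compound, are challenged with thapsigargin to empty ER calcium stores; after 4 h, coelenterazine is added directly to the medium and luminescence is imaged.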

The target of experiment [16] is Cytochrome P450 2D6 (Homo sapiens) (UniProt P10635). The experiment in a line: qHTS Assay for Inhibitors and Substrates of Cytochrome P450 2D6 (AID 891). Further: nearly all actives have a fitted effect of over 60% in size. Further: potency means the concentration at half of the fitted maximal effect. In a few lines:
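Human CYP2D6 (5 nM) with 30 uM Luciferin-ME EGE (at Km) in 100 mM KPO4, compound preincubated 10 min, then NADPH regeneration system for 60 min at room temperature. Luciferin read by luminescence; normalized to 1.43 uM quinidine.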

Experiment [17] addresses Cytochrome P450 3A4 (Homo sapiens) (UniProt P08684). The experiment can be described thus: qHTS Assay for Inhibitors and Substrates of Cytochrome P450 3A4 (AID 884). Further: potency means the concentration at half of the fitted maximal effect; nearly all actives have a fitted effect of over 50% in size. In a few lines: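 20 nM human CYP3A4 with 25 uM Luciferin-PPXE (at KM) in 200 mM KPO4, preincubated 10 min with compound; NADPH regeneration started a 60 min RT reaction. Luciferin detected by luminescence, normalized to 57 uM ketoconazole as full inhibition.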

For experiment [18] the target is unchanged. The experiment can be described thus: qHTS Assay for Activators of Cytochrome P450 3A4 (AID 885). Further: nearly all actives have a fitted effect of over 65% in size. In a few lines: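 Steps: enzyme/substrate mix dispensed; compound added, 10 min RT; NADPH regeneration solution added, 60 min RT; luciferin detection buffer stops reaction; 20 min later luminescence measured.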
Experiment [19] has as its target Cytochrome P450 2C19 (Homo sapiens) (UniProt P33261). The experiment in a line: qHTS Assay for Inhibitors and Substrates of Cytochrome P450 2C19 (AID 899). Further: on the % scale 0 is the no-effect control and ±100 the full control effect; nearly all actives have a fitted effect of over 60% in size. The method, boiled down:
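Reactions contain 5nM enzyme, 10uM Luciferin-H EGE (KM) and 50mM KPO4; compound preincubates 10 min at 37C, NADPH regeneration starts turnover for 60 min. Luminescence after detection reagent gives activity.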

Structures are written as SMILES. Several values for one entry are separate records, joined by “and”; a condition that tells them apart may be missing. Equal values may be shown once. Unmarked numbers belong to inactive results. Records with an inconclusive call do not appear. Activity calls are given as the source filed them. Unless noted, the call rests on the fitted dose curve; in most records, active means well fitted curve in the direction sought with a large enough effect; inconclusive means small, poorly fitted or top-dose-only effect, or another doubt; inactive means no such curve, though single readings can be large; an effect the other way counts as inactive or inconclusive.

Ubiquitin carboxyl-terminal hydrolase 1 (Homo sapiens), sequence (O94782 whole entry, looked up): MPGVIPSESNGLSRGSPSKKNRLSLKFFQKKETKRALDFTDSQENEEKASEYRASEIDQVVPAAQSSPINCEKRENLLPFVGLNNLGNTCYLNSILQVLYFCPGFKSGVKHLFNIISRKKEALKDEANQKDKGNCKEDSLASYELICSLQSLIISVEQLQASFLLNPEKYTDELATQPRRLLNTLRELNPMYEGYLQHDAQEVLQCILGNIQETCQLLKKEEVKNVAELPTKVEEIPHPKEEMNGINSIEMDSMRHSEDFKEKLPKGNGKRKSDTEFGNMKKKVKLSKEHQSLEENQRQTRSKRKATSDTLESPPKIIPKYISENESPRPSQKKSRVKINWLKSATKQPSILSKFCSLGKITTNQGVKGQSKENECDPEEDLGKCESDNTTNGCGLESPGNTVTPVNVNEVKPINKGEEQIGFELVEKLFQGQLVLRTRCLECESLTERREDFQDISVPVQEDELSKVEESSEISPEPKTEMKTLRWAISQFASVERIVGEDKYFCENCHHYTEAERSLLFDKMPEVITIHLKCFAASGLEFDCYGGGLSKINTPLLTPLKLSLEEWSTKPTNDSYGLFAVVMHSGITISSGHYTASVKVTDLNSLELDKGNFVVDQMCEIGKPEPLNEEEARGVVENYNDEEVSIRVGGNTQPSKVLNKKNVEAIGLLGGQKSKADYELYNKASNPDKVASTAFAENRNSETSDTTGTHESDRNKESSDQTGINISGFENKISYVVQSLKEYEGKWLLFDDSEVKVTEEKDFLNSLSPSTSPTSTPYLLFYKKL
Pyruvate kinase PKM (Homo sapiens), sequence (P14618 whole entry, looked up): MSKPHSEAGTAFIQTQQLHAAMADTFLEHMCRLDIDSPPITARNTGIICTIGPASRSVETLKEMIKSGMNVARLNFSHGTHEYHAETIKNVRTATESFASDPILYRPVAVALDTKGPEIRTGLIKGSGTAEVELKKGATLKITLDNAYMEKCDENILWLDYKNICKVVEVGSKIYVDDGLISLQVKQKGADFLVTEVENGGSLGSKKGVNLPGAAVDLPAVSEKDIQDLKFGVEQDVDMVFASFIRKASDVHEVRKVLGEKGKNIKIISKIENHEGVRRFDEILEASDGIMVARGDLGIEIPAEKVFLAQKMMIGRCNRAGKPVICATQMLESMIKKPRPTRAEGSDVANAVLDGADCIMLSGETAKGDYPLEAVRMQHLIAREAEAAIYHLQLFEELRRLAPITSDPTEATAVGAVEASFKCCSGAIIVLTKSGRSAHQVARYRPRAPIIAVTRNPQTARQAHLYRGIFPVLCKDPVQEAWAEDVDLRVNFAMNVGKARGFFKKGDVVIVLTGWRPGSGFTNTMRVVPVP
Pyruvate kinase (Leishmania mexicana), sequence (Q27686 2-499 E452W): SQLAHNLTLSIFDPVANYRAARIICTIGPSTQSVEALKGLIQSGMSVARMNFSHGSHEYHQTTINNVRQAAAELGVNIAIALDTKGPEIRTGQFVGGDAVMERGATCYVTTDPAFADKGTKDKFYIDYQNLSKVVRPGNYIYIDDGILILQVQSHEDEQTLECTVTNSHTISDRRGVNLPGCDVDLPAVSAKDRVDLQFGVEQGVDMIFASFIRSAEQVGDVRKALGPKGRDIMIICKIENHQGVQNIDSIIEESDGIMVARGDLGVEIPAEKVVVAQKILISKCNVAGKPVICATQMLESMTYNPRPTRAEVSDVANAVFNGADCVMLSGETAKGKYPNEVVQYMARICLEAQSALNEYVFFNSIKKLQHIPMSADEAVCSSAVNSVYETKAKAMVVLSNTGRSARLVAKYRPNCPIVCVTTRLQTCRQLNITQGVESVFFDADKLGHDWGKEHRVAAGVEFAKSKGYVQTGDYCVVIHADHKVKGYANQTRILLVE
3',5'-cyclic-AMP phosphodiesterase 4B (Homo sapiens), sequence (Q07343 whole entry, looked up): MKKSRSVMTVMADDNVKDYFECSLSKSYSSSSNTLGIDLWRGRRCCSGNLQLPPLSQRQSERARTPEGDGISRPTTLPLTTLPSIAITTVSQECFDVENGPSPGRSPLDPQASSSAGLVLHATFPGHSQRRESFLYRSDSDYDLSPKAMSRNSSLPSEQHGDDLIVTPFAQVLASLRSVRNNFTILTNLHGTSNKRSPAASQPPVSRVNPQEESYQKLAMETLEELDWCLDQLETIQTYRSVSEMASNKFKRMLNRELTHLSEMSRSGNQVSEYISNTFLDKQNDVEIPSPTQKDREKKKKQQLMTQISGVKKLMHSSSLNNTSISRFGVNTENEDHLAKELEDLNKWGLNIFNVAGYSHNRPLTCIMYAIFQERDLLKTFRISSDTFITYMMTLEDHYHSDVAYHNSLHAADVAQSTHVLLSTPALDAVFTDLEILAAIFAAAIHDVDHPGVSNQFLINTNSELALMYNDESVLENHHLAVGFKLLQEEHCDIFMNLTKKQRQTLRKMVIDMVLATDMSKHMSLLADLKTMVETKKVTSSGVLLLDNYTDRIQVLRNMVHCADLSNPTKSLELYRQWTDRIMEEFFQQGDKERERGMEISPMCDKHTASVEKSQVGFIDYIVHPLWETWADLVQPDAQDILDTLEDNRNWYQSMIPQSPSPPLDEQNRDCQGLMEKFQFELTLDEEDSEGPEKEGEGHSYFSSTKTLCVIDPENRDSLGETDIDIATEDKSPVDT
Cytochrome P450 1A2 (Homo sapiens), sequence (P05177 whole entry, looked up): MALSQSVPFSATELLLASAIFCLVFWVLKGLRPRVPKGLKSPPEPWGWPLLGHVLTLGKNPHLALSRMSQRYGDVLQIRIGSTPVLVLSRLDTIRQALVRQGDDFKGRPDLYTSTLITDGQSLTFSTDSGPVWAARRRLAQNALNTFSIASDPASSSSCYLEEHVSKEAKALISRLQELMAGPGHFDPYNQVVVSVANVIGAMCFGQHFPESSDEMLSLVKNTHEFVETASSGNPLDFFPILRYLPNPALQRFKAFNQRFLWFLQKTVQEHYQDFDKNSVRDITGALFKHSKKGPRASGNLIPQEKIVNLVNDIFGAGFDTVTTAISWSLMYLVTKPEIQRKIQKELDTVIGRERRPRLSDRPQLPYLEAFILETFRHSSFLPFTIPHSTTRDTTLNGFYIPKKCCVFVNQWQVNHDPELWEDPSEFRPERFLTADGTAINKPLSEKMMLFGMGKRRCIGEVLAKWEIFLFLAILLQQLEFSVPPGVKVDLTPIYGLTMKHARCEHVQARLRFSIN
DNA dC->dU-editing enzyme APOBEC-3G (Homo sapiens), sequence (Q9HC16 whole entry, looked up): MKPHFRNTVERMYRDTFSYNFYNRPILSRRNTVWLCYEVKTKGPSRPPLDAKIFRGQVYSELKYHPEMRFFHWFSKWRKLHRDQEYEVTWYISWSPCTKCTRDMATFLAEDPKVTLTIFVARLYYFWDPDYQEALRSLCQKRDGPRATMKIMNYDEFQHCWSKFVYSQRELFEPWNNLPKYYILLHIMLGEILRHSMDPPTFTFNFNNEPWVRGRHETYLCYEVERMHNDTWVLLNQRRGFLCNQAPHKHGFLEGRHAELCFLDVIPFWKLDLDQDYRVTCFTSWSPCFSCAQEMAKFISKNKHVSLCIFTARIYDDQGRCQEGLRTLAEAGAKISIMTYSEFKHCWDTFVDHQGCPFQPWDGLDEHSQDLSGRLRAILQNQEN
Glucocorticoid receptor (Homo sapiens), sequence (P04150 whole entry, looked up, the tested form may be a part): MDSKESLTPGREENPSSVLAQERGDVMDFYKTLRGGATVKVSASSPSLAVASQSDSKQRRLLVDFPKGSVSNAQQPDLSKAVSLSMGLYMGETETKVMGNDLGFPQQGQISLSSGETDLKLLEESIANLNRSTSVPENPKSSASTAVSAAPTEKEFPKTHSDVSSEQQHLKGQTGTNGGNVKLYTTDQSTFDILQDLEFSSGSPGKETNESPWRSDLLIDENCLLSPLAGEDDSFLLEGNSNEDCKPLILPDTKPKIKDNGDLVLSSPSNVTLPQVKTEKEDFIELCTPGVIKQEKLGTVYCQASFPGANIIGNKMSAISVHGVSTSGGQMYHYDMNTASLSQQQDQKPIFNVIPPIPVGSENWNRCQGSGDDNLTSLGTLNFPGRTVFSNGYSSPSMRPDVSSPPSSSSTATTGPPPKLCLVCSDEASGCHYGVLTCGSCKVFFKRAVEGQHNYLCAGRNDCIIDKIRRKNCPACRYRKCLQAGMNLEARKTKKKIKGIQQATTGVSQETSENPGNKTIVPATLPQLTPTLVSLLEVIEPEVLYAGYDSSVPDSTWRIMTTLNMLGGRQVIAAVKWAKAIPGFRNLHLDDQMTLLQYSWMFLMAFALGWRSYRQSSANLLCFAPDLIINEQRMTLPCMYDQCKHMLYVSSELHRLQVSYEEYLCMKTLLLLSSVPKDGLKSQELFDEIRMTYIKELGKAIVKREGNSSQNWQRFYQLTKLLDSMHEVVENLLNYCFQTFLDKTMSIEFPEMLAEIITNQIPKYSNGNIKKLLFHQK
Cytochrome P450 2D6 (Homo sapiens), sequence (P10635 whole entry, looked up): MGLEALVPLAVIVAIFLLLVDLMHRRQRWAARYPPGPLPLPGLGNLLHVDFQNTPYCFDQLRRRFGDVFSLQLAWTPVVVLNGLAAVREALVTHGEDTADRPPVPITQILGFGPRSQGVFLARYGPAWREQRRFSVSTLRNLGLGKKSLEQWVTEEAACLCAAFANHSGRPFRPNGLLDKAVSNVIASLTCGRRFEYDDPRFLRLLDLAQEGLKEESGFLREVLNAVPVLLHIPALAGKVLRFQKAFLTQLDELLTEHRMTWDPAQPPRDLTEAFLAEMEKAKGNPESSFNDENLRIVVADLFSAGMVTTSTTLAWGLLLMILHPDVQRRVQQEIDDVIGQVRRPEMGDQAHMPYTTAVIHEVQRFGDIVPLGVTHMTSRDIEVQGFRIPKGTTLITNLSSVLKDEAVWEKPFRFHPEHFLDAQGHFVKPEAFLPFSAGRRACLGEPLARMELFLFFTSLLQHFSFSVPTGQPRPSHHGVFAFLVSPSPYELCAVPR

Regarding `O=C(NCCNC[C@@H](O)COc1ccc(O)cc1)N1CCOCC1`, the activity change, negative = inhibition was -7.17% in [1] (at 17.2 µM (top of the series)), -6.28% in experiment [1] (at 38 µM (top of the series)), -2.05% in experiment [3] (at 17.2 µM (top of the series)) and -2.2% in experiment [3] (at 38 µM (top of the series)). The Potency entry in [2], in experiment [7], in experiment [8], in [9], in experiment [12] and in experiment [13] was “inactive” each time. Moreover, the Potency result in [14] and in [15] was “inactive” each time. The activity, negative = inhibition in experiment [4] (at 17.2 µM (top of the series)) is 6.36%; in experiment [4] (at 38 µM (top of the series)) it was -6.64%. The Potency in [5] is > 46 µM and > 20.6 µM; in experiment [6], > 46 µM and > 20.6 µM. The compound was called inactive in [10] and in experiment [11].
As for `C[C@@](N)(C(=O)O)c1ccc(S(=O)(=O)O)cc1`, the Potency entry in [2], in experiment [7], in experiment [8], in experiment [12], in experiment [13] and in experiment [14] was “inactive” throughout. In addition, the Potency result in experiment [15] is “inactive”. The Potency in [5] and in experiment [6] was more than 46 µM in each case.
As for `C=CCN1CCc2cc(O)c(O)cc2[C@H](c2ccccc2)C1`, the activity change, negative = inhibition is -3.34% in experiment [1] (at 38 µM (top of the series)) and -18.1% in [3] (at 38 µM (top of the series)). Moreover, the activity, negative = inhibition in [4] (at 38 µM (top of the series)) is -21%. The Potency in [5] is more than 46 µM; in [6], more than 46 µM; in experiment [16] it was 0.398 µM (active). The Potency entry in experiment [7], in experiment [8], in experiment [9], in experiment [13], in experiment [14] and in [15] was “inactive” in each case. In addition, the compound was classed as inactive in [10] and in [11].
Consider `O[C@H](CCCN1CCN(c2ncc(F)cn2)CC1)c1ccc(F)cc1`, for which the Potency in [2] is 31.6 µM (active); in experiment [5], more than 46 µM; in experiment [6], more than 46 µM. For the same compound, the Potency entry in experiment [7], in experiment [8], in experiment [12], in experiment [13], in experiment [14] and in [15] was “inactive” throughout.
As for `CC#CCOC(=O)c1c(C)nc2sc3c(c2c1N)CC[C@@H](O)C3`, the activity change, negative = inhibition was -15.6% in experiment [1] (at 38 µM (top of the series)) and -25.8% in experiment [3] (at 38 µM (top of the series)). The Potency was 398 nM (active) and 25.1 nM (active) in [2]; more than 46 µM in experiment [5]; more than 46 µM in [6]; 3.16 µM (active) in [17]. Moreover, the Potency entry in experiment [7], in [8], in [18], in [16], in experiment [19] and in experiment [9] was “inactive” in each case. Besides, the Potency result in experiment [13], in [14] and in experiment [15] was “inactive” in each case. For the same compound, the outcome in [10] and in experiment [11] was inactive.
On to `CC[C@](N)(CCC(=O)O)C(=O)O`, for which the Potency is 20 µM (active) in [2], more than 46 µM in [5] and more than 46 µM in experiment [6]. The Potency result in [7], in [12], in experiment [13], in experiment [14] and in experiment [15] was “inactive” each time.
In the case of `NCCC[C@@H](N)C(=O)O`, the activity change, negative = inhibition in [1] (at 7.69 µM (top of the series)) is -2%; in [3] (at 7.69 µM (top of the series)), -0.481%; in experiment [7], 6.02% [at 11.4 µM]. Besides, the activity, negative = inhibition in experiment [4] (at 7.69 µM (top of the series)) is 1.44%. Also, the Potency result in experiment [8], in experiment [14] and in experiment [15] was “inactive” in each case.
`COc1cc([C@@H]2c3cc4c(cc3C(O[C@@H]3O[C@@H]5CO[C@@H](c6cccs6)OC5[C@H](O)[C@H]3O)C3COC(=O)[C@@H]32)OCO4)cc(OC)c1O` (some centres not stated): the Potency entry in [14] and in [15] was “inactive” each time.
For the compound `CCOC(OCC)P(=O)(O)CCCNCc1ccc(Cl)c(Cl)c1`, the Potency result in experiment [2], in [7], in experiment [12], in experiment [13], in [14] and in [15] was “inactive” each time. The Potency in [5] and in experiment [6] was more than 46 µM each time.

(Values after PubChem BioAssay (NCATS).)
